Data published in the supplement of paper PMC6555819.

Tests used:
Assay in all cases: PBM binding z-score (relative to random genomic background probes); higher = stronger binding; sequences stand for … in GC…GCGATTGACAGCGTAGAATGAAGG
[1] = system: RARb homodimer (NR concentration 270 nM)
Summary of the method: (§1)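 Ligand-free nuclear receptor dimers were bound for 1 h to custom Agilent 4×180K protein-binding microarrays. Detection used antibodies against each partner (one per run). Binding z-scores rest on regression-normalized fluorescence, with random background probes as the reference.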

[2] = system: RARg:RXRa (NR concentration 270 nM, RXRa partner concentration 90 nM)
Summary of the method: as §1

[3] = system: RARg homodimer (NR concentration 270 nM)
Summary of the method: as §1

[4] = system: RXRa DBDmut IVT, anti-RXR (DBD mutation: RXRa K156A/R161A, NR concentration 90 nM)
Summary of the method: as §1

[5] = system: RXRa homodimer (NR concentration 180 nM)
Summary of the method: as §1

[6] = system: THRa:RXRa (NR concentration 90 nM, RXRa partner concentration 90 nM)
Summary of the method: as §1

[7] = system: THRa homodimer (NR concentration 90 nM)
Summary of the method: as §1

[8] = system: VDR homodimer (NR concentration 270 nM)
Summary of the method: as §1

Sequence | PBM binding z-score [1] | PBM binding z-score [2] | PBM binding z-score [3] | PBM binding z-score [4] | PBM binding z-score [5] | PBM binding z-score [6] | PBM binding z-score [7] | PBM binding z-score [8]
CAAACTAGGTCATCCAGGACAGTGAATACATTGA | 3.12 | 4.15 | 4.93 | 2.37 | 3.09 | 3.76 | 2.38 | 2.21
GCTGACGGGTCAAAGGTTATAGCATGAATAGAAT | 3.04 | 6.46 | 4.08 | 1.66 | 9.14 | 3.85 | -0.263 | 0.919
CCTTATGGGTCACTCCAGGTTATAGCATCGGAGT | 2.87 | 3.68 | 3.9 | 0.586 | 3.31 | 4.85 | 0.288 | 0.918
AGAATGAGGTTATACGTAGATCTGGGAAGAAAGT | 0.334 | 1.39 | 0.958 | 1.1 | 1.94 | 2.03 | 0.225 | 0.724
AGAATGAGGTTGTACGTAGATCAGGGAAGAAAGT | 0.561 | 0.15 | 0.156 | 0.679 | 0.32 | 0.638 | 0.288 | 0.389
TCATAAAGGTAAACAGGTGAAAGTCCGTAAGTTA | 1.37 | 1.34 | 0.882 | 1.53 | 1.74 | 1.22 | 0.368 | 0.647
ACTCGGAGGACAAAGGTCATAGCTACGCCAGTGA | 4.7 | 6.88 | 5.24 | 1.91 | 6.51 | 4.13 | 1.2 | 2.55
CGTCCAAGGACAGCAGGTCAGTGAAAGCGACGTG | 2.36 | 1.72 | 2.06 | 0.0474 | 0.679 | 2.46 | 0.788 | -0.264
TCTAGCAGGTCAGAGGGTCACTCAAGAGGTACGG | 4.51 | 5.64 | 5.13 | 0.85 | 5.09 | 3.03 | 0.408 | 1.72
CGTCCACGGTCAAGGTCAGTGAAAGAGACTCGAA | 3.86 | 3.41 | 5.01 | 0.716 | 2.45 | 3.05 | 1.64 | 0.791
ATCGAAAGGTCGAGCTGAGTATAGAGAAAGGGAA | 1.8 | 4.17 | 3.96 | 0.849 | 4.35 | 1.96 | -0.857 | 0.148
CAAACTAGGTCAAGGTCAAAGTGGGTTTGTGCCA | 5.23 | 5.95 | 6.67 | 3.05 | 5.78 | 4.34 | 3.93 | 5.14
CGTCAAAGTTCAAGGTAAGGTAACAGAAAGCAGC | 3.86 | 5.71 | 5.4 | 4.12 | 4.23 | 4.38 | 1.85 | 2.9
TCATATAGGTAAAGGTGAAAGCCGAACGATATGA | 1.16 | 1.44 | 1.18 | 0.508 | 1.93 | 1.47 | -0.707 | -0.196
TCAGACAGGTGAAGCTAACTCAGGTACGCAGTCG | 0.0204 | 0.241 | 0.351 | 0.962 | 0.617 | 0.525 | -0.351 | -0.124
GCTCGGAGGTCAAGGTCAGAGCTTTGTCCGTAGA | 5.13 | 7.02 | 7.59 | 3.19 | 7.07 | 4.24 | 2.72 | 3.21
